Source: PubChem BioAssay (NCATS)
Results filed as inconclusive are left out. Entries that show only a call come without a potency. Activity calls are given as the source filed them. Calls follow the shape of the dose curve; as a rule, active = well fitted inhibition curve with a large enough effect; inconclusive = small, poorly fitted or top-dose-only effect; inactive = flat fitted curve, though single readings scatter.

The molecules below were run on CP291 (assay: qHTS profiling for inhibitors of Plasmodium falciparum proliferation (AID 504749; also: nearly all actives have a fitted effect of over 60% in size)). Settings: P. falciparum in erythrocytes, SYBR Green DNA, 72 h; series mostly up to 28.7 µM.
How it was run: (§1)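 P. falciparum-infected erythrocytes (0.3% parasitemia, 2.5% hematocrit final) were exposed to compounds for 72 h at 37 C in 5% CO2, then lysed with SYBR Green buffer overnight at room temperature; parasite DNA fluorescence was normalized to artemisinin and DMSO controls.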
Potency is read from the fitted curve at half-maximal effect.

Compound | Potency
CCCCc1ccc(C(=O)O)nc1 | inactive
COC(=O)c1cncn1C(C)c1ccccc1 (centres undefined) | inactive
O=[N+]([O-])c1ccc([As](=O)(O)O)cc1 | 8.49 µM (active)
Cc1ccc(Cl)c(O)c1 | inactive
CC(C)NC(C)Cc1ccc(I)cc1 (centres undefined) | inactive
CC(=O)OCC1=C(C(=O)O)N2C(=O)[C@@H](N)[C@@H]2SC1 | inactive
CCCCCCCCCCCCCCCC[N+](C)(C)C | 13.5 µM (active)
CCCN1CCC[C@H](c2cccc(O)c2)C1 | inactive
CN(C)[C@@H]1C(=O)C(C(N)=O)=C(O)[C@@]2(O)C(=O)C3=C(O)c4c(O)cccc4[C@@](C)(O)[C@H]3[C@H](O)[C@@H]12 | inactive
COC(=O)[C@@H](N)CCCN=C(N)N[N+](=O)[O-] | inactive
CC[N+]1(CCOC(=O)C(O)(c2ccccc2)c2ccccc2)CCCCC1 | inactive
CC(=O)[O][Hg][c]1ccccc1 | 4.26 µM (active)
Cc1cc(O)ccc1Cl | inactive
CCCCCCCCCC(CC)c1ccc(S(=O)(=O)O)cc1 (centres undefined) | inactive
O=C(O)COc1ccccc1 | inactive
c1ccc(C2(c3ccccc3)CC2C2=NCCN2)cc1 (centres undefined) | inactive
O=C(O)C(Cl)Cl | inactive
C#CC1(O)CCC2C3CCC4=CC(=O)CCC4(C)C3CCC21C (centres undefined) | inactive
C[C@]12CCC(=O)C(O)=C1CC[C@@H]1[C@H]3CCC(=O)[C@@]3(C)CC[C@@H]12 | inactive
CN1C2CCC1CC(OC(=O)c1cc(Cl)cc(Cl)c1)C2 (centres undefined) | inactive
NC(=O)CN1CC(O)CC1=O (centres undefined) | inactive
C=CCN1CC[C@]23CCCCC2[C@H]1Cc1ccc(O)cc13 (some centres undefined) | inactive
C1CCC(NC2CCCCC2)CC1 | inactive

These molecules were tested on CP297 in the same assay as above. Settings: P. falciparum in erythrocytes, SYBR Green DNA, 72 h; series mostly up to 28.7 µM.
How it was run: as §1

Compound | Potency
CCCCc1ccc(C(=O)O)nc1 | inactive
COC(=O)c1cncn1C(C)c1ccccc1 (centres undefined) | inactive
O=[N+]([O-])c1ccc([As](=O)(O)O)cc1 | 10.7 µM (active)
NC1=NC(=O)N2CC12 (centres undefined) | inactive
Cc1ccc(Cl)c(O)c1 | inactive
CC(=O)OCC1=C(C(=O)O)N2C(=O)[C@@H](N)[C@@H]2SC1 | inactive
CCCCCCCCCCCCCCCC[N+](C)(C)C | 13.5 µM (active)
CN[C@@H]1C[C@@H](c2ccc(Cl)c(Cl)c2)c2ccccc21 | inactive
COC(=O)[C@@H](N)CCCN=C(N)N[N+](=O)[O-] | inactive
CC[N+]1(CCOC(=O)C(O)(c2ccccc2)c2ccccc2)CCCCC1 | inactive
CC(=O)[O][Hg][c]1ccccc1 | 13.5 µM (active)
Cc1cc(O)ccc1Cl | inactive
CCCCCCCCCC(CC)c1ccc(S(=O)(=O)O)cc1 (centres undefined) | inactive
O=C(O)COc1ccccc1 | inactive
c1ccc(C2(c3ccccc3)CC2C2=NCCN2)cc1 (centres undefined) | inactive
O=C(O)C(Cl)Cl | inactive
C#CC1(O)CCC2C3CCC4=CC(=O)CCC4(C)C3CCC21C (centres undefined) | inactive
C[C@]12CCC(=O)C(O)=C1CC[C@@H]1[C@H]3CCC(=O)[C@@]3(C)CC[C@@H]12 | inactive
NC(=O)CN1CC(O)CC1=O (centres undefined) | inactive
C=CCN1CC[C@]23CCCCC2[C@H]1Cc1ccc(O)cc13 (some centres undefined) | inactive
C1CCC(NC2CCCCC2)CC1 | inactive
